Results from PubChem BioAssay AID687026 (Broad Institute, 2013).
Potency and affinity values are given separately. The source made the active and inactive calls. Entries that show only a call come without a potency. No rule for the calls is given here.

assay: viability loss in CEM21 cells – cell-based, plate reader, dry powder, cytotoxicity control, dose response (AID 687026); details: series mostly up to 35 µM

Row | SMILES | outcome
1 | Cc1noc(C)c1S(=O)(=O)N(C)C[C@@H]1Oc2ccc(NC(=O)Nc3ccccc3)cc2CC(=O)N([C@@H](C)CO)C[C@@H]1C | inactive
2 | CCOc1ccc(OCC)c(S(=O)(=O)NCc2ccncc2)c1 | inactive
3 | CCOc1ccc(S(=O)(=O)NCc2ccccn2)cc1 | inactive
4 | Cc1noc(C)c1S(=O)(=O)Nc1cccc2c1O[C@@H](CN(C)Cc1ccc(C(F)(F)F)cc1)[C@H](C)CN([C@H](C)CO)C2=O | inactive
5 | Cc1ccc(S(=O)(=O)N(C)C[C@@H]2Oc3ccc(NS(=O)(=O)c4c(C)noc4C)cc3CC(=O)N([C@H](C)CO)C[C@@H]2C)cc1 | inactive
6 | COc1ccccc1CCNCc1ccc(OC)c(OCc2ccccc2)c1 | inactive
7 | Cc1noc(C)c1S(=O)(=O)Nc1cccc2c1O[C@H](CN(C)Cc1ccc(C(F)(F)F)cc1)[C@@H](C)CN([C@@H](C)CO)C2=O | inactive
8 | CCCC#Cc1ccc2c(c1)O[C@@H](CN(C)S(=O)(=O)c1cccc(F)c1)[C@@H](C)CN([C@H](C)CO)S2(=O)=O | inactive
